# GIRK2 activator – Activates human GIRK2-containing potassium channels; P48051; 34,000 tested, under 10 active; activation (% efficacy), % for hits at 37.5 µM; AID 1259324; HEK293 GIRK2/NPY4 cells, thallium flux fluorescence;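 active = primary screen hit, no activity in plain HEK293 cells, and in GIRK2-only cells above 5% efficacy rising with concentration; inactive = the rest, including fluorescent compounds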;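 note: efficacy is normalized control-subtracted fluorescence 15 s after thallium addition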
# AMPAR-TARP mod – GluA2-stargazin AMPA receptor complex modulation | 40,000 tested, 3.5% active | calls only at 30 µM | HEK293 GluA2+stargazin, membrane potential dye (FDSS), glutamate EC50; hits were called plate by plate, in both directions | O88602+P19491;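 active = any of four per-well response measures lying three or more SD from its plate-wide compound average, in either direction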
# * = called active by the depositor; i = inactive; x = no result given; + = active, no number; [ ] = dose if it differs, or a comment. Shown is part of a subset that was picked to be rich in hits.
SMILES,GIRK2 activator,AMPAR-TARP mod
COc1cc(S(=O)(=O)N2CCN(c3cc(-n4ccnc4C)ncn3)CC2)c(C)cc1C,i,i
COC(=O)c1cccc(NS(=O)(=O)c2ccc(F)cc2)c1C,x,i
Cc1ccnc(NS(=O)(=O)c2ccc(NC(=O)c3nc(-c4cnccn4)no3)cc2)n1,i,i
CCS(=O)(=O)N1CCCc2ccc(NS(=O)(=O)c3ccccc3)cc21,x,i
CC(C)c1nnc(C2CCN(S(=O)(=O)c3ccc4c(c3)CCCC4)CC2)o1,i,+
COc1cccc(OCC(=O)Nc2ccc(OC)c(N3CCCC3=O)c2)c1,x,i
O=C1c2ccccc2C(O)(Cc2ccccc2)N1CCCN1CCOCC1 (centres undefined),x,i
O=S(=O)(NCC1COC2(CCCCC2)O1)c1ccc(Cl)cc1 (centres undefined),i,+
CC(O)(CNC(=O)NC(c1ccccc1)c1ccccc1)c1ccc2c(c1)OCO2 (centres undefined),i,i
O=C(Nc1ccc2ncsc2c1)c1ccc(S(=O)(=O)N2CCc3ccccc3C2)cc1,i,i
COC(=O)CCC(=O)NC(=S)Nc1ccccc1C(=O)N1CCCCCC1,i,x
O=C(NCc1cccs1)C(=O)NCC1CCN(Cc2cccs2)CC1,i,i
Cc1cc(C(=O)N2CCN(c3nc4ccc(F)cc4s3)CC2)on1,i,i
Cc1cc(=O)oc2cc(OCC3CCNCC3)ccc12,i,+
COc1ccc(CCNC(=O)CC2CCCCN2S(=O)(=O)c2ccccc2)cc1 (centres undefined),x,i
O=C(Cc1cc(-c2ccc3c(c2)OCCO3)on1)NCC1CCCO1 (centres undefined),i,i
O=C(NCCN1CCC(c2cccs2)CC1)C(=O)Nc1ccon1,i,i
CC(=O)c1sc2nc(-c3ccco3)c3c(c2c1N)CCCC3,x,+
COC(=O)c1scc(-c2ccccc2)c1S(=O)(=O)N1CCCC1,x,i
O=C(NCCN1CCC(c2cccs2)CC1)NCc1ccccc1,i,i
Cc1cccc(-n2ncc3c(=O)n(CC(=O)N4CCc5ccccc54)cnc32)c1C,x,i
COC(=O)c1ccccc1NC(=O)CSc1nccnc1N1CCSCC1,i,+
Cc1cc(N(C)C)nc(Nc2ccc(NC(=O)c3ccc4c(c3)OCO4)cc2)n1,x,+
Cc1oc2cc(OCC(=O)OCc3ccccc3)ccc2c(=O)c1-c1ccccc1,x,+
O=C(CCCS(=O)(=O)c1ccccc1)Nc1ccc([N+](=O)[O-])cc1,i,i
SMILES,GIRK2 activator,AMPAR-TARP mod
CCn1nc(C(=O)N=c2sc3cc(OC)ccc3n2CCSC)cc1C,i,x
Cc1ccc(-n2c(-c3ccccc3)cn3c4c(=O)n(CCN5CCOCC5)c(=O)n(C)c4nc23)cc1,x,i
O=C(NCC(O)(c1cccs1)C1CC1)NC1CCCCC1 (centres undefined),i,+
OC(COc1ccc2cc(Br)ccc2c1)CN1CCN(c2ccccn2)CC1 (centres undefined),x,+
O=C(CCCCn1c(=O)[nH]c2ccccc2c1=O)NC1CCCCCC1,i,i
COc1ccc(S(=O)(=O)CC(=O)N(Cc2ccccc2)Cc2ccccc2)cc1,i,i
O=C(Nc1ccc(Br)cc1)c1ccc(=O)n(Cc2cccc([N+](=O)[O-])c2)c1,i,+
CCCC(CCC)C(=O)N1CCN(c2nccn2C)CC1,i,x
O=C(O)CCC(=O)Nc1ccccc1-c1nc2ccccc2[nH]c1=O,x,i
O=C(NCc1ccco1)C(=O)Nc1ccc(Cl)c(N2CCCS2(=O)=O)c1,i,i
O=C(CC1CCCC1)Nc1cc(-c2ccco2)nn1-c1nc2c(c(=O)[nH]1)CCC2,i,i
Cc1nc(Nc2cccc(F)c2)nc(N2CCOCC2)c1[N+](=O)[O-],i,i
COc1cc(S(=O)(=O)Nc2cc(Cl)ccc2O)c(OC)cc1C,i,i
CCCCN(C)C(=O)Cn1c(C2CC(=O)N(Cc3ccc(F)cc3)C2)nc2ccccc21 (centres undefined),i,+
COc1cccc(C(=O)Nc2ccc3nc(C)n(-c4ccc(C)cc4)c(=O)c3c2)c1,x,i
Cn1c(=O)c2cc(C(=O)NCCCCO)sc2n(C)c1=O,i,+
COc1cccc2cc(C(=O)N3CCC(Cn4cccn4)CC3)oc12,i,i
CC(C)CNC(=O)CCn1c(=O)c2ccccc2n2c(SCC(=O)NCC3CCCO3)nnc12 (centres undefined),i,x
COc1ccc(-n2nc3c(c2NC(=O)C(=O)NCc2ccco2)CS(=O)(=O)C3)cc1,i,+
Cc1ccc([N+](=O)[O-])cc1NC(=O)c1ccc(=O)n(Cc2cccc(C(F)(F)F)c2)c1,i,i
CC(=O)Nc1ccc(NC(=O)CCN2C(=O)c3ccccc3S2(=O)=O)cc1,i,i
C=C(C)Cn1c(N/N=C/c2cccc(OC)c2O)nc2c1c(=O)n(C)c(=O)n2C,x,i

# Source: PubChem
